A selection: hits, their analogues and other compounds. The true share with any hit is near 8.7%.
JMJD2A Tudor = qHTS Assay for Inhibitors of JMJD2A-Tudor Domain | Lysine-specific demethylase 4A (Homo sapiens), O75164 | 4.4% of 390,000 active | Potency, µM (top dose mostly 114 µM), for inactives: at the highest dose activity change, negative = inhibition, usual class: inhibitors | AlphaScreen JMJD2A-Tudor / H3K4me3 peptide binding; further: on the % scale 0 is the no-effect control and ±100 the full control effect; nearly all actives have a fitted effect of over 50% in size
G9a inh = qHTS Assay for Inhibitors of Histone Lysine Methyltransferase G9a. G9a H3K9 monomethylation, AlphaScreen, 2 h. 8.8% of 350,000 active. Histone-lysine N-methyltransferase EHMT2 (Homo sapiens), Q96KQ7. Potency, µM (doses to about 102 µM), inactives show at the top dose activity, negative = inhibition, actives largely listed as inhibitors; further: on the % scale 0 is the no-effect control and ±100 the full control effect; nearly all actives have a fitted effect of over 75% in size
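Using a bead-based AlphaScreen, monomethylated H3K9 product from 2 h room-temperature reactions (G9a 20 nM, peptide 500 nM, SAM 20 uM) was detected with 0.5 ug/mL rabbit anti-H3K9me1 antibody.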
BAZ2B block = qHTS Assay for Inhibitors of BAZ2B. Bromodomain adjacent to zinc finger domain protein 2B (Homo sapiens), Q9UIF8. AlphaScreen BAZ2B-H3K14Ac peptide displacement. Potency, µM (series often up to 114 µM), for inactives: at the top dose activity change, negative = inhibition, most hits filed as inhibitors. 4.4% of 360,000 active. AID 504333, 2011; further: on the % scale 0 is the no-effect control and ±100 the full control effect; nearly all actives have a fitted effect of over 60% in size
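Protein-peptide AlphaScreen: BAZ2B 50 nM, b-H3K14Ac 50 nM, 1x PBS pH 7.4 + 0.01% Tween-20. Preincubation 30 min RT; cpd 30 min RT (top 110 uM); beads 20 min RT, light-protected.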
Sfp inh = qHTS Assay for Inhibitors of Bacillus subtilis Sfp phosphopantetheinyl transferase (PPTase). Biochemical Sfp PPTase activity, qHTS. Potency, µM, for the others: largest response in the series, negative = inhibition, usual class: inhibitors. 3.5% of 310,000 active;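 further: the enzyme is Sfp with the accession as filed and its product quenches rhodamine fluorescence; 0% = enzyme reaction without inhibitor and -100% = no enzyme wells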
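Reaction rates are the 30-min fluorescence difference (ex 525, em 598 nm) in wells containing 15 nM Sfp, 5 uM rhodamine-CoA and 12.5 uM BHQ-2-YbbR at pH 7.6 with 10 mM MgCl2.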
HP1b binding inh = HTS for Inhibitors of HP1-beta Chromodomain Interactions with Methylated Histone Tails. Chromobox protein homolog 1 (Homo sapiens), P83916. AlphaScreen HP1-beta / biotin-H3K9me3 peptide binding. Potency, µM (titrated, usually from 114 µM), without a hit: top-dose activity change, negative = inhibition, most hits filed as inhibitors. 0.56% of 390,000 active; further: nearly all actives have a fitted effect of over 70% in size
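HP1-beta protein (50 nM final) preincubated 30 min at room temperature with biotinylated H3(1-18)K9me3 peptide (50 nM) in PBS pH 7.4, 0.01% Tween-20, then compound added for 30 min. AlphaScreen streptavidin donor/nickel chelate acceptor beads (10 ug/mL final), 30 min dark, luminescence read.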
ALOX12 inh = Primary qHTS assay for inhibitors of human arachidonate 12S-lipoxygenase (ALOX12): Round 2; Polyunsaturated fatty acid lipoxygenase ALOX12 (Homo sapiens), P18054; purified 12hLO, xylenol orange hydroperoxide absorbance; Potency, µM (titrated, usually from 108 µM), inactives show at the highest dose activity change, negative = inhibition, usual class: inhibitors; 1.1% of 580,000 active; AID 1671190, 2021; further: on the % scale 0 is the no-effect control and ±100 the full control effect
Target sequence (P18054 whole entry, looked up): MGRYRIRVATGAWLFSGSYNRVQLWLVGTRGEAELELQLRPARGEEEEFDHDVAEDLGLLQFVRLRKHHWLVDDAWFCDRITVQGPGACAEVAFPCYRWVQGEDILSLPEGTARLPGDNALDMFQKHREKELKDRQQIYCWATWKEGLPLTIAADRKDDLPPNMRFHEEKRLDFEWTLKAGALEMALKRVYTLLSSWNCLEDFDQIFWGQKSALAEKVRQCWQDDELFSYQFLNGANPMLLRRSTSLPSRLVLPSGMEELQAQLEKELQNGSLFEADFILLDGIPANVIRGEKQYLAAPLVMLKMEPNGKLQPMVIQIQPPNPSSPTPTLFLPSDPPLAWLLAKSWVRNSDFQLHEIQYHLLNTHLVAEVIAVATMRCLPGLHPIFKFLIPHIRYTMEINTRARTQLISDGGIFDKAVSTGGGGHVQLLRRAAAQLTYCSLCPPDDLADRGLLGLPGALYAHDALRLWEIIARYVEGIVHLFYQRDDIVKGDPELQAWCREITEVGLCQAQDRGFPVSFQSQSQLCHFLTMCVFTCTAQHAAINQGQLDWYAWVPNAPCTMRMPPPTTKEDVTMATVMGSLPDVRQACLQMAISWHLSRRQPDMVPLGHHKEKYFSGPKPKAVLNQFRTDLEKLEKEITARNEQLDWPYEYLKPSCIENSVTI
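Purified human 12hLO (150 nM final) in 25 mM Hepes, 0.01% Triton X-100, pH 7.0 was preincubated 15 min at room temperature with compound. Then 40 uM arachidonic acid was added, 30 min. Hydroperoxide was read by Fe-XO absorbance ratio 573/405 nm.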
Numbers without * were called inactive; ? = inconclusive; / = no result given; [ ] = remark or other dose. The call rests on the fitted dose curve; in most records, active means well fitted curve in the direction sought with a large enough effect; inconclusive means small, poorly fitted or top-dose-only effect, or another doubt; inactive means no such curve, though single readings can be large; an effect the other way counts as inactive or inconclusive. Potency means the concentration at half of the fitted maximal effect.

SMILES | JMJD2A Tudor | G9a inh | BAZ2B block | Sfp inh | HP1b binding inh | ALOX12 inh
O=C1C2C3C=CC(CC3)C2C(=O)N1c1ccc(Cl)cc1 (stereo unspecified) | 1% | -10%[0.501 µM] | 35% | 18% | 26% | 16%
Cn1cc(C=C2C(=O)OC3(CCCCC3)OC2=O)c2ccccc21 | -22% | / | -15% | -19% | 27% | 0%
CCOc1cc(/C=C(\C#N)C(=O)C(C)(C)C)ccc1OCc1ccccc1Cl | / | / | / | / | / | -5%
O=C(CNc1ccc(Cl)c(C(F)(F)F)c1)N1CCN(S(=O)(=O)c2ccccc2)CC1 | 79µM* | / | / | / | -33% | ?
CCOc1ccc(C(=O)Nc2ccc(N3CCN(C(C)=O)CC3)cc2)cc1[N+](=O)[O-] | -27% | ? | ? | 4% | -14% | -14%
O=C(Nc1cccc(C(F)(F)F)c1)c1cccc(NC(=O)c2cnc3ccccc3n2)c1 | / | / | / | / | / | -2%
O=c1[nH]cc(N=Cc2cc([N+](=O)[O-])ccc2O)c(=O)[nH]1 | / | / | -2% | -3% | / | /
C/C(=N\NC(=O)c1cccc(O)c1)c1cccc(NC(=O)c2ccc(F)cc2)c1 | -13% | 7% | -26% | 13% | 32% | 0%
COC(=O)c1[nH]c2cc(OC)ccc2c1NC(=O)CN1CCCCC1C (stereo unspecified) | / | / | / | / | / | 57%
CN(C)c1ccc(CN(C(=O)/C=C/c2ccccc2Cl)C2CCS(=O)(=O)C2)cc1 (stereo unspecified) | 45µM* | -132%[59 µM] | 25µM* | 1% | -32% | 7%
CCC1(C)Cc2c(sc(NC(=S)NC(=O)c3ccccc3)c2C#N)CO1 (stereo unspecified) | -27% | 45µM* | -31% | -26% | -14% | -23%
CCOc1ccccc1Nc1nnc(SCC(=O)Nc2nc(-c3ccc(OC)cc3)cs2)s1 | ? | 8.9µM* | -9% | 8% | 33% | 14%
CCOC(=O)c1c(COC(=O)c2ccco2)nc2ccccc2[n+]1[O-] | -28% | 15%[59 µM] | -3% | 0% | 20% | 0%
COc1ccc(-c2noc(C(C)Oc3cccc(Cl)c3)n2)cc1 (stereo unspecified) | / | / | / | / | / | -2%
CCOC(=O)C1CCN(C(=S)Nc2ccc(S(N)(=O)=O)cc2)CC1 | ? | 10µM* | -3% | 45µM* | ? | 22%
CCOc1ccc(NC(=O)N2CCC(N(C)C(C)C)CC2)cc1 | / | / | / | / | / | 7%
CCSC(=Nc1ccccc1)C1=C(O)COC1=O | -34% | 35µM* | ? | 11% | 38% | ?
COCC1CN(Cc2ccc(Cl)c(F)c2)CC12CCNCC2 (stereo unspecified) | / | / | / | / | / | 29%
O=C(c1ccccc1)N1CCC2(CC1)NC(=O)N(Cc1ccccc1)C2=O | / | / | / | / | / | 12%
Cc1ccc(C(=O)N2CC3(C2)C(=O)Nc2ccccc23)cc1 | / | / | / | / | / | 2%[12.5 µM]
CNC(=O)Cc1ccc(NC(=O)C=C(C)C)cc1 | / | / | / | / | / | 4%
CC(=O)[C@@H]1[C@@H](C(=O)c2ccc(F)cc2)[C@]2(C(=O)Nc3ccccc32)[C@H]2C=Cc3cc(F)ccc3N12 | ? | ? | -26% | 20µM* | ? | ?
Cc1ccc(/C=C2/C(=O)c3ccc(C(=O)O)cc3C2=O)o1 | 28µM* | / | 11µM* | 13µM* | 71µM* | ?
COc1cc(C(=S)N2CCOCC2)ccc1OC(=O)c1ccc([N+](=O)[O-])cc1[N+](=O)[O-] | ? | / | -35% | -23% | -9% | -11%
Cc1cc(OCC(=O)Nc2cnn(CCCC(=O)O)c2)ccc1[N+](=O)[O-] | -1% | -34% | 5% | -3% | 58% | 2%
CCC(C)(C)C1CCc2c(sc(NC(=O)C3CC3c3ccccc3)c2C#N)C1 (stereo unspecified) | / | / | / | / | / | -30%
N#Cc1nc(-c2ccc(COc3ccc(Cl)cc3)o2)oc1N1CCCCC1 | ? | 3.2µM* | ? | / | -8% | -8%

High-throughput results: PubChem BioAssay, National Center for Advancing Translational Sciences (NCATS)
